# Screening results: PubChem BioAssay, National Center for Advancing Translational Sciences (NCATS)
# An excerpt weighted towards active compounds, which were near 1.8% of everything screened.
# KAT2A inh: blocks human GCN5L2 histone acetyltransferase | GCN5L2 HAT assay, ThioGlo1 CoA-SH fluorescence | Q92830 | actives 0.21% (n = 390,000) | Potency, µM (highest dose often 58.9 µM), for the others: top-dose activity change, negative = inhibition, most hits filed as inhibitors | AID 504327; note: % is set by controls: 0 for no effect and ±100 for the full control effect
#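 Compounds, pin-transferred from DMSO stocks, meet 20nM GCN5L2 for 15 min before the reaction begins with H3(1-25) peptide (75uM) and acetyl-CoA (70uM). Thiol-reactive ThioGlo1 reports CoA release over 20 min at room temperature.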
# HEK293 tox: cytotoxicity in counter-screen for GLP-1R inverse agonists | HEK293 cAMP-luciferase reporter cells, luminescence, 24 h | Potency, µM (highest dose often 38.3 µM), without a hit: top-dose activity change, negative = inhibition, actives largely listed as inhibitors | actives 0.13% (n = 410,000) | AID 624418;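 note: loss of luciferase light is scored as toxicity; % is set by controls: 0 for no effect and ±100 for the full control effect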
#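 A 23 nL compound transfer followed 12 hours of cell culture at 37 deg C; exposure then lasted 24 hr. Luciferase assay detection reagent was dispensed and plates read for luminescence after a 12 min room-temperature wait.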
# GLP-1R inv ag: GLP-1 receptor (human) inverse agonism. actives 1.6% (n = 410,000). HEK293 GLP-1R CRE-luciferase, luminescence, 24 h; GLP-1R form is constitutively active. Potency, µM (doses to about 38.3 µM), for the others: at the top dose activity change, negative = inhibition, usual class: inhibitors. P43220; note: % is set by controls: 0 for no effect and ±100 for the full control effect; nearly all actives have a fitted effect of over 55% in size
# Target sequence (P43220 whole entry, looked up): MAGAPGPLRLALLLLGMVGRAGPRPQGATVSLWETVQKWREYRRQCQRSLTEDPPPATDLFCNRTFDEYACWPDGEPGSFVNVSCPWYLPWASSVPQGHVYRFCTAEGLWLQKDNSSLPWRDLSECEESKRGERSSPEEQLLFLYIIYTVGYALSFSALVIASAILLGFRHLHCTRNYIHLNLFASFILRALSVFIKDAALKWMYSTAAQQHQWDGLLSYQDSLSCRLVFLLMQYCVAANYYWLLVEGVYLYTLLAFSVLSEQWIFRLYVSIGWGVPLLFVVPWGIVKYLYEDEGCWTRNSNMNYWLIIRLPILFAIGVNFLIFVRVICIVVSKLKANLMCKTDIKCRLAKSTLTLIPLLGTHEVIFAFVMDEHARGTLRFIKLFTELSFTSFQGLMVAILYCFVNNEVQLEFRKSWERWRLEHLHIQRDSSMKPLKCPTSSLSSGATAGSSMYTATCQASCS
#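 Assay principle: reduced luminescence from a cAMP-responsive reporter in HEK293 cells co-expressing a constitutively active GLP-1R. Conditions: 24 hr compound incubation, 37 deg C, 5% CO2.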
# PTHR1 ag: agonists of human PTHR1 parathyroid hormone receptor | Q03431 | HEK293 GP2 PTHR1 cells, GloSensor cAMP luminescence, 1 h | Potency, µM (series often up to 115 µM), inactives show at the top dose activation, hits mostly activators | actives 0.075% (n = 410,000); note: nearly all actives have a fitted effect of over 55% in size
#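 HEK-293-derived GP2 cells expressing PTHR1 and a GloSensor cAMP reporter, 3,000/well, plated overnight, given luciferin plus IBMX (each 0.5 mM as added) for 1 h at 37 °C, then compound for 1 h at 37 °C. Luminescence was read after 15 min at room temperature.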
# GLP-1R agonist: GLP-1 receptor (human) agonism; P43220; HEK293 GLP-1R CRE-luciferase, luminescence, 4-6 h; cells express a hypersensitive GLP-1R form; Potency, µM (titrated, usually from 45.6 µM), for the others: at the highest dose activation, usual class: activators; actives 0.007% (n = 380,000); note: % of control where 0% means no effect
# RGS4 inhibitor: human RGS4 inhibition | P49798 | Transcreener GDP fluorescence polarization, RGS4-accelerated GTP hydrolysis | Potency, µM (series often up to 114 µM), for the others: at the highest dose activity change, negative = inhibition, actives largely listed as inhibitors | actives 0.039% (n = 390,000) | AID 504845; note: % is set by controls: 0 for no effect and ±100 for the full control effect; nearly all actives have a fitted effect of over 75% in size
# Target sequence (P49798 whole entry, looked up): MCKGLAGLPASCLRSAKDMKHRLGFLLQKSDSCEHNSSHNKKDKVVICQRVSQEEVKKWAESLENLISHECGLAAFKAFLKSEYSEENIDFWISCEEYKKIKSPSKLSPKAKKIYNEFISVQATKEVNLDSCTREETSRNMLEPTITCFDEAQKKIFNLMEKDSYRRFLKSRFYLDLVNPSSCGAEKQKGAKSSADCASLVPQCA
#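 MLSMR compounds (23 nl, pin-transferred) preincubated 10 min at room temperature with a 500nM (2x) first reagent, then RGS4 at 900nM (2x) plus Transcreener GDP mix added; fluorescence polarization (620/688 nm) read before and after 90 min at 30 °C.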
# An asterisk follows results filed as active; i = inactive; ? = inconclusive; · = not tested or not shown; [ ] = another dose, or the depositor's remark. Calls come from the whole dose curve; as a rule, active = well fitted curve in the direction sought with a large enough effect; inconclusive = small, poorly fitted or top-dose-only effect, or another doubt; inactive = no such curve, though single readings can be large; an effect the other way counts as inactive or inconclusive. Potency is the fitted concentration of half-maximal effect.
SMILES,KAT2A inh,HEK293 tox,GLP-1R inv ag,PTHR1 ag,GLP-1R agonist,RGS4 inhibitor
CCCCCC(=O)N1C[C@@H](n2cc(-c3ccc(F)cc3)nn2)[C@H](O)C[C@@H]1c1ccc(OC)cc1,·,-11.1%,11.2µM*,-49.1%,1.3%,·
CN(c1ccccc1)S(=O)(=O)c1cccc(NC(=O)COc2ccccc2)c1,?,-6.3%,?,-41.7%,10.0%,25.0%
C/C(CC(=O)Nc1ccc(Cl)cc1Cl)=N\NC(=O)c1ccncc1,1.4%,-8.8%,-18.9%,i,2.4%,5.9%
CC(=O)c1c(O)cccc1O,14.7%,·,·,·,·,·
O=C1C=CCC(/C=C/c2ccccc2)O1 (stereo not given),-1.6%,-15.4%,2.51µM*,i,4.9%,?
CCOC(=O)c1nn(-c2ccccc2)c(-c2ccccc2)c1C(=O)c1ccccc1,-7.2%,-19.6%,2.82µM*,-7.8%[57.5 µM],-0.7%,-12.1%
Cn1ncc(Br)c1C(=O)N1CCCC1,-23.5%,-4.0%,10.6%,-70.3%,-0.2%,2.3%
Cc1ccc(S(=O)(=O)Nc2ccccc2OC(C(=O)OC(C)(C)C)C(=O)OC(C)(C)C)cc1,·,-3.2%,?,-22.9%,·,·
CCCS/C(N)=N/N=C/c1cc(C)ccc1O,-2.9%,-16.0%,?,-24.1%[57.5 µM],?,10.5%
O=C(O)c1ccc(COc2ccc(Cl)cc2)o1,-3.4%,3.9%,14.3%,-1.8%,0.5%,41.6%
CCN(CC)CCCN=Cc1c(O)n(Cc2ccccc2)c(=O)c2ccccc12,-4.4%,-9.7%,12.6µM*,i,14.2%,19.3%
COc1ccc(Cn2nnnc2C(c2ccccn2)N2CCN(c3ccc(O)cc3)CC2)cc1 (stereo not given),·,·,·,·,·,-50.3%
CC1(C(=O)NCc2ccncc2)Cc2c(-c3cccc(C(F)(F)F)c3)ccnc2O1 (stereo not given),·,-19.1%,?,-22.9%,2.1%,·
CC(C)c1ccc(Nc2c(-c3ccccc3O)nc3cnccn23)cc1,-19.1%,0.6%,10µM*,-47.4%,-7.1%,1.4%
Cc1nc2c(sc(=S)n2Cc2ccco2)c(=O)n1CC(=O)Nc1ccc(F)cc1,-6.5%,0.9%,-5.0%,-45.0%,5.4%,-22.2%
O=C(CN1CCC(n2nnc3cc(C(F)(F)F)ccc32)CC1)Nc1ccc2c(c1)OCCO2,-6.3%,?,?,-15.4%[57.5 µM],-7.9%,-5.1%[56.9 µM]
Cc1sc2nc(C3CC3)nc(N3CCN(C(=O)c4ccc(Cl)cc4)CC3)c2c1C,-10.2%,2.7%,8.91µM*,-23.6%,5.0%,-21.0%
O=C(O)c1ccccc1NS(=O)(=O)c1ccc(NNC(=S)Nc2ccc(OC(F)F)cc2)c([N+](=O)[O-])c1,22.4µM*,?,-10.1%,i,-5.7%,?
OC(COc1ccc2ccccc2c1Br)Cn1cnc(-c2ccccc2)c1 (stereo not given),-3.3%,-22.6%,10µM*,-1.0%[57.5 µM],5.0%,7.2%
c1ccc(Nc2nc(N3CCOCC3)nc(N3CCOCC3)n2)cc1,-14.8%,13.6%,?,-41.3%,-3.7%,-27.0%
Cc1cc(C)cc(NC(=O)NCc2c(-c3ccccc3)noc2C)c1,0.7%,-6.3%,3.7%,-4.8%,9.9%,-1.0%
O=C(NC(=S)Nc1nc2ccccc2s1)c1cccs1,-1.9%,2.51µM*,0.9%,-54.6%,-5.1%,-36.5%
O=C(CSc1nc2ccc(NC(=O)CSc3nnnn3-c3ccccc3)cc2s1)Nc1ccccc1,-13.8%,10µM*,?,i,1.9%,-10.3%
CCC(=O)N/N=C/c1ccc(OS(=O)(=O)c2ccccc2)cc1,1.9%,-14.2%,-22.3%,i,-1.7%,0.1%
COc1ccc(C(CNC(=O)c2cccc(S(=O)(=O)Nc3cccc(C)c3)c2)N2CCOCC2)cc1 (stereo not given),-8.4%,-26.5%,-23.2%,i,5.7%,-19.0%
SMILES,KAT2A inh,HEK293 tox,GLP-1R inv ag,PTHR1 ag,GLP-1R agonist,RGS4 inhibitor
COc1ccc(CN2CCN(C(=O)c3cccc4ccccc34)CC2)cc1OC,-3.1%,-13.7%,6.2%,-30.6%,13.7%,26.4%
NC(=O)c1cccc(-c2ccnc3c2CC(C(=O)NCc2ccccc2)O3)c1 (stereo not given),·,-27.2%,5.01µM*,-15.9%,1.3%,·
COc1ccc(COc2cc(-c3cccc(OC)c3)nc3ccc(NC(=O)c4ccc(OC)cc4)cc23)cc1,-19.9%,-27.7%,?,-22.1%,14.6%,-15.9%
c1ccc(Nc2nc(N3CCNCC3)nc(N3CCOCC3)n2)cc1,-5.5%,80.4%,2.51µM*,?,2.8%,17.0%
CC(C)C[C@H](NC(=O)CNC(=O)[C@H](C)NC(=O)[C@H](CC(C)C)NC(=O)[C@H](CCCNC(=N)N)NC(=O)[C@H](Cc1cnc[nH]1)NC(=O)[C@@H](NC(=O)[C@@H](NC(=O)[C@@H]1CSSC[C@H](NC(=O)[C@@H](N)CO)C(=O)N[C@@H](CC(N)=O)C(=O)N[C@@H]([C@@H](C)O)C(=O)N[C@@H](C)C(=O)N[C@@H]([C@@H](C)O)C(=O)N1)C(C)C)[C@@H](C)O)C(=O)N[C@@H](CC(C)C)C(=O)N[C@@H](CO)C(=O)N[C@@H](CCCNC(=N)N)C(=O)N[C@@H](CO)C(=O)NCC(=O)NCC(=O)N[C@H](C(=O)N[C@H](C(=O)N[C@@H](CCCCN)C(=O)N[C@@H](CC(=O)O)C(=O)N[C@@H](CC(N)=O)C(=O)N[C@@H](Cc1ccccc1)C(=O)N[C@H](C(=O)N1CCC[C@H]1C(=O)N[C@H](C(=O)N[C@@H](CC(N)=O)C(=O)N[C@H](C(=O)NCC(=O)N[C@@H](CO)C(=O)N[C@@H](CCCCN)C(=O)N[C@@H](C)C(=O)N[C@@H](Cc1ccccc1)C(N)=O)C(C)C)[C@@H](C)O)C(C)C)C(C)C)C(C)C,-5.7%,·,·,·,·,·
CCOC(=O)c1cnc2ccc(C)cc2c1Nc1ccc(OCc2ccccc2Cl)cc1,-2.1%,-0.2%,11.2µM*,i,·,-2.1%
Cc1ccc(S(=O)(=O)NC(=O)C2(C)CCN2C(=O)CC2CCCC2)cc1 (stereo not given),·,-20.3%,-19.5%,i,-3.2%,·
CCCOc1ccc2cc(-c3ccccn3)c(=O)oc2c1,-9.8%,41.3%,2.82µM*,-22.2%,-2.8%,-8.9%
S=C(NCc1ccccc1)NCc1ccc(Cl)cc1,0.6%,?,?,-22.3%,-6.4%,-3.4%
COc1cccc(NC(=O)C2(C)CCN2Cc2cccc(OC)c2F)c1 (stereo not given),·,3.1%,?,-5.0%,1.1%,·
Cc1ccc(NC(=S)NCc2cccn2C)cc1,0.6%,-3.0%,0.7%,3.55µM*,3.0%,-8.6%
Cc1cc(N2CCCCC2C)nc(-c2ccccc2O)n1 (stereo not given),-14.9%,-1.0%,11.2µM*,i,21.6%,-4.3%
O=C(O)Cn1cnc2c(OCc3ccccc3)ncnc21,1.7%,-0.3%,8.7%,-7.0%,-3.1%,12.3%
Cc1ccccc1-n1c(SCC(=O)NC2CC2)nc2ccccc2c1=O,·,-11.4%,18.2%,i,-1.4%,·
c1ccc2c(c1)nnn2-c1ncnc2sc3c(c12)CCCC3,?,-6.3%,4.6%,-24.4%,9.2%,-25.6%
CCOC(=O)C1(C)CCCCN1C(=O)c1ccc(F)c(C)c1 (stereo not given),·,1.4%,22.3%,i,-0.1%,·
